Records with an inconclusive call do not appear. Calls of active or inactive are those of the source. The calls were made as follows: active = hit-call score of the fitted dose curve at least 0.9, where 1 is the maximum; inconclusive = response in the unintended direction; inactive = score below 0.9.
Tested on: rainbow trout Peroxisome Proliferator-activated Receptor alpha (PPARa), gene 110490141
Assay: ATG_rtPPARa_EcoTox2: Attagene TRANS-FACTORIAL EcoTox-2 HepG2 Assay for rainbow trout Peroxisome Proliferator-activated Receptor alpha (PPARa)
Method: ATG_EcoTox2 is a cell-based, multiplexed assay created by modifying the existing Attagene TRANS-FACTORIAL system to include a panel of nuclear receptors from some or all the following species: human (Homo sapiens), african clawed frog (Xenopus laevis), rainbow trout (Oncorhynchus mykiss), japanese medaka (Oryzias latipes), and zebrafish (Danio rerio). The ECOTOX2-FACTORIAL format uses HepG2, a human liver cell line, with measurements taken at 24 hours after chemical dosing in a 24-well plate. ATG_rtPPARa_EcoTox2 is one of 29 assay components calculated in the ATG_EcoTox2 assay. It is designed to make measurements of mRNA induction, a form of inducible reporter, as detected with fluorescence intensity signals by Reverse transcription polymerase chain reaction (RT-PCR) and Capillary electrophoresis technology.The assay endpoint […] was analyzed in the positive analysis fitting direction relative to DMSO as the negative control and baseline of activity. Using a type of inducible reporter, measures of mRNA for gain-of-signal activity can be used to understand the reporter gene at the transcription factor-level as they relate to the gene PPARa. Furthermore, this assay endpoint can be referred to as a primary readout, because this assay has produced multiple assay endpoints where this one serves a reporter gene function. To generalize the intended target to other relatable targets, this assay endpoint is annotated to the nuclear receptor intended target family, where the subfamily is non-steroidal.
Human liver HepG2 cells are transiently transfected with multiple reporter transcription units (MRTUs) in 6-well plates using FuGene 6 reagent (Roche; 3 ml FuGene/1 mg DNA). The MRTU constructs are regulated by a cis-regulating element (promoter). Each RTU expresses a GAL4-UAS that regulates the transcription of a nearby target reporter gene sequence. A major difference between the CIS and TRANS system is that in CIS activities of endogenous TFs are measured, whereas the TRANS assay evaluates changes in activities of exogenous, chimeric NR-Gal4 proteins. […] At the end of 24 hour incubation, total RNA was isolated using TriZol reagent (Invitrogen). The isolated RNA is then reverse-transcribed using oligo(dT) primer and Mo-MLV reverse transcriptase (Invitrogen) with DNAse I (Ambion) treatment for 30 min. The one-tenth of the produced cDNA was amplified by PCR using Taq DNA polymerase (Invitrogen) and two reporter sequence-specific primers. The PCR products were fluorescently labeled by primer extension with 6-arboxyfluorescein (6-FAM) 5'-labeled reporter sequence-specific primer (2 min at 95 C, 20 s at 68 C and 10 min at 72 C) and these products were digested with 5U of HpaI (New England Biolabs) for 2h at 37 C. The fragments were purified using Qiaquick PCR columns (Qiagen), analyzed on an ABI 3130xL genetic analyzer (Applied Biosystems) with peak positions identified by using a set of X-rhodamine (ROX)-labeled MapMarker1000 molecular weight standards (BioVentures). The raw capillary electrophoresis data was processed using Attagraph software (Attagene).

| Compound | outcome | AC50 |
| --- | --- | --- |
| CC(C)OC(=O)C(C)(C)Oc1ccc(C(=O)c2ccc(Cl)cc2)cc1 | inactive | – |
| Cc1ccc(C)c(OCCCC(C)(C)C(=O)O)c1 | – | 10.4 µM (active) |
| CC(C)(Oc1ccc(Cl)cc1)C(=O)O | inactive | – |
| CC(C)(Oc1ccc(C2CC2(Cl)Cl)cc1)C(=O)O (configuration not stated) | – | 75.3 µM (active) |
| Cc1cccc(Nc2cc(Cl)nc(SCC(=O)O)n2)c1C | – | 25 µM (active) |
| Cc1nc(-c2ccc(C(F)(F)F)cc2)sc1C(=O)NCc1ccc(OC(C)(C)C(=O)O)cc1 | – | 0.0823 µM (active) |
| CC(c1cc2ccccc2s1)N(O)C(N)=O (configuration not stated) | inactive | – |
| CC(C)(Oc1ccc(CCNC(=O)c2ccc(Cl)cc2)cc1)C(=O)O | – | 41.3 µM (active) |
| C[C@]12C=CC(=O)C=C1CC[C@@H]1[C@@H]2C(=O)C[C@@]2(C)[C@H]1CC[C@]2(O)C(=O)CO | inactive | – |
| CN(CCOc1ccc(CC2SC(=O)NC2=O)cc1)c1ccccn1 (configuration not stated) | – | 6.15 µM (active) |
| C[C@@H]1C[C@H]2[C@@H]3CCC4=CC(=O)C=C[C@]4(C)[C@@]3(F)[C@@H](O)C[C@]2(C)[C@@]1(O)C(=O)COP(=O)(O)O | inactive | – |
| C=C(c1ccc(C(=O)O)cc1)c1cc2c(cc1C)C(C)(C)CCC2(C)C | inactive | – |
